# Measured values published in PubChem BioAssay (Tox21).
# Where “and” joins values, the source holds several entries; their conditions need not be identical. Identical values can stand only once. Inconclusive results are not listed. A call without a number means that no potency is given here. More than one record can exist for a structure, and the calls need not agree. Calls of active or inactive are those of the source. Calls follow the shape of the dose curve; as a rule, active = well fitted curve in the direction sought with a large enough effect in the repeat runs; inconclusive = weak or mixed curves; inactive = no such curve, though single readings can be large; an effect the other way counts as inactive or inconclusive.
# Columns and labels:
# [1] = Caspase-3/7 induction in HepG2 cells by small molecules, qHTS assay (AID 1346978); also: nearly all actives have a fitted effect of over 15% in size; also: potency is read from the fitted curve at half-maximal effect
# In short: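 Wild-type HepG2 cells (2,000/well) were settled 5 h at 37 C, 5% CO2, then exposed to compounds in DMSO for 17 h. Caspase-3/7 activity was read by luminescence 30 min after adding Caspase-Glo 3/7 reagent at room temperature.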
# [2] = Caspase-3/7 induction in CHO-K1 cells by small molecules, qHTS cell viability counter screen (AID 1346979); also: nearly all actives have a fitted effect of over 35% in size; also: potency is read from the fitted curve at half-maximal effect
# In short: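 Cells (CHO-K1, wild type) are plated at 1,500 per well and incubated 5hr. Test compounds in DMSO are then pinned in, followed by 16hr at 37C and 5% CO2. Viability is read by CellTiter-Fluor fluorescence after 1hr.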
# [3] = Caspase-3/7 induction in CHO-K1 cells by small molecules, qHTS assay (AID 1346980); also: nearly all actives have a fitted effect of over 15% in size
# In short: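 Wild-type cells were seeded at 1,500 per well and settled 5 hr at 37 C, 5% CO2, then exposed to DMSO-dissolved compounds for 17 hr. Caspase-Glo 3/7 reagent was added, and luminescence was read after 30min at room temperature.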
# [4] = Caspase-3/7 induction in HepG2 cells by small molecules, qHTS cell viability counter screen (AID 1346981); also: nearly all actives have a fitted effect of over 30% in size; also: potency is read from the fitted curve at half-maximal effect
# In short: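 Counter screen for cytotoxicity: HepG2 exposed 16 hr to compounds, then CellTiter-Fluor viability signal (fluorescence, 1 hr reagent incubation).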
# [5] = molecular target: Nuclear receptor subfamily 1 group I member 2 (Homo sapiens) (UniProt O75469); test: Human pregnane X receptor (PXR) small molecule agonists, qHTS assay (AID 1346982); also: nearly all actives have a fitted effect of over 35% in size; also: potency is read from the fitted curve at half-maximal effect
# Nuclear receptor subfamily 1 group I member 2 (Homo sapiens), sequence (O75469 whole entry, looked up): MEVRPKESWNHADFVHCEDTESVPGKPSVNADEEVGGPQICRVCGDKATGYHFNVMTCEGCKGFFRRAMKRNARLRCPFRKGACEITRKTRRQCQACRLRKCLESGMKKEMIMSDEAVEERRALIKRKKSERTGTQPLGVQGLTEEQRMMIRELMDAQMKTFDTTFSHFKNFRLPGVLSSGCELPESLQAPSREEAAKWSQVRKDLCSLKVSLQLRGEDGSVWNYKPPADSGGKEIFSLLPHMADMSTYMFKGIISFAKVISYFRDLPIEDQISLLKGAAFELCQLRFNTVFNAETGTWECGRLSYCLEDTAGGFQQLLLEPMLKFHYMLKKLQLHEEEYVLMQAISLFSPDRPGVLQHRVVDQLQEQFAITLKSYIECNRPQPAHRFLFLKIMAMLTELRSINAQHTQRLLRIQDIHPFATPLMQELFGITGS
# In short: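 Luminescence (ONE-Glo, 30 min RT) after 24 hr compound exposure of PXR-Luc HepG2 cells; cells rested 5 hr post-plating in 5% charcoal-stripped FBS medium.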
# [6] = molecular target: Nuclear receptor subfamily 1 group I member 2 (Rattus norvegicus) (UniProt Q9R1A7); test: Rat pregnane X receptor (rPXR) activation by small molecules, qHTS assay (AID 1346983); settings: rPXR luciferase reporter cells, One-Glo luminescence, 24 h; max activation: stronger effect = higher value; also: nearly all actives have a fitted effect of over 20% in size
# Nuclear receptor subfamily 1 group I member 2 (Rattus norvegicus), sequence (Q9R1A7 whole entry, looked up): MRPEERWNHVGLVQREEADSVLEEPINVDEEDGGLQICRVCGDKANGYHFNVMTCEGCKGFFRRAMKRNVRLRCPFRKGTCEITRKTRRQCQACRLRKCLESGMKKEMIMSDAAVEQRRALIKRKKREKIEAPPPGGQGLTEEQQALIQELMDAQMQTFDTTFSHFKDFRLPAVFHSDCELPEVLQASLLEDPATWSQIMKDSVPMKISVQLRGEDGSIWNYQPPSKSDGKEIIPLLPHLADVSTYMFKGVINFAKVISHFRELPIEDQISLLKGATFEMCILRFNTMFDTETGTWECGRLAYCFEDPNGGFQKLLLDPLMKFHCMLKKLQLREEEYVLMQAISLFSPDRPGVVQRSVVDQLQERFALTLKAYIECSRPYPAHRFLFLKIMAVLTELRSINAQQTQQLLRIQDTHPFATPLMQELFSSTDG
# In short: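 Cell-based rPXR luciferase reporter assay, 2,000 cells per well, rested 5hr at 37 C before compound addition in DMSO, then 24 hr at 37 C. One-Glo reagent was added and luminescence read after 30 min at room temperature.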
# [7] = molecular target: Nuclear receptor subfamily 1 group I member 2 (Homo sapiens) (UniProt O75469); test: CYP3A4 induction through human pregnane X receptor (PXR) by small molecules, qHTS assay (AID 1346984); also: nearly all actives have a fitted effect of over 40% in size
# In short: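 DPX-2 reporter cells; 24h cpd, 37C; Luciferin-IPA 3uM final x3h; One-Glo 30 min RT; lumi read.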
# [8] = molecular target: Nuclear receptor subfamily 1 group I member 2 (Homo sapiens) (UniProt O75469); test: Human pregnane X receptor (PXR) activation by small molecules, qHTS assay (AID 1346985); also: nearly all actives have a fitted effect of over 40% in size
# In short: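 DPX-2 cells (HepG2 co-transfected with a PXR response element and a CYP3A4-promoter luciferase construct) were seeded at 2,000 per well, rested 5 hr at 37C, then exposed to DMSO-dissolved compounds for 24 hr. Activation was read as luciferase luminescence.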
# [9] = molecular target: Cytochrome P450 2D6 (Homo sapiens) (UniProt P10635); test: Cytochrome P450 Family 2 Subfamily D Member 6 (CYP2D6) small molecule antagonists: luciferase reporter qHTS assay (AID 1671196); also: nearly all actives have a fitted effect of over 50% in size; also: potency is read from the fitted curve at half-maximal effect
# Cytochrome P450 2D6 (Homo sapiens), sequence (P10635 whole entry, looked up): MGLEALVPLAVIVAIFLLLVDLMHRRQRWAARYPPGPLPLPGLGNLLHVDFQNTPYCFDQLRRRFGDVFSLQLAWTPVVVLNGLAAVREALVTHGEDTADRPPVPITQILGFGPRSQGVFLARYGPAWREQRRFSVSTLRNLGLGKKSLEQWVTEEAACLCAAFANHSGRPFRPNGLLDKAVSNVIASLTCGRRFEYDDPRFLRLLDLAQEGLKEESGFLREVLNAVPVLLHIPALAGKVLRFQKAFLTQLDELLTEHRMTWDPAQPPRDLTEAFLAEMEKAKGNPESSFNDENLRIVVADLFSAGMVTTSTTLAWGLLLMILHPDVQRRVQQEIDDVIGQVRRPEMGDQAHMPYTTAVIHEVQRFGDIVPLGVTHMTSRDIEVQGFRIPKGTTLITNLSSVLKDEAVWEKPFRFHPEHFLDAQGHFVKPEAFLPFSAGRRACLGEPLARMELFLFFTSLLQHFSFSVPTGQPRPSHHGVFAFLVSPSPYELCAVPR
# In short: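 Inhibition of CYP2D6 was gauged by loss of luminescence, since light produced tracks the luciferin generated from a proluciferin substrate. A 10 min room-temperature preincubation preceded 1 h NADPH-supported turnover.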
# [10] = molecular target: Cytochrome P450 2C19 (Homo sapiens) (UniProt P33261); test: Cytochrome P450 Family 2 Subfamily C Member 19 (CYP2C19) small molecule antagonists: luciferase reporter qHTS assay (AID 1671197); also: nearly all actives have a fitted effect of over 65% in size; also: potency is read from the fitted curve at half-maximal effect
# Cytochrome P450 2C19 (Homo sapiens), sequence (P33261 whole entry, looked up): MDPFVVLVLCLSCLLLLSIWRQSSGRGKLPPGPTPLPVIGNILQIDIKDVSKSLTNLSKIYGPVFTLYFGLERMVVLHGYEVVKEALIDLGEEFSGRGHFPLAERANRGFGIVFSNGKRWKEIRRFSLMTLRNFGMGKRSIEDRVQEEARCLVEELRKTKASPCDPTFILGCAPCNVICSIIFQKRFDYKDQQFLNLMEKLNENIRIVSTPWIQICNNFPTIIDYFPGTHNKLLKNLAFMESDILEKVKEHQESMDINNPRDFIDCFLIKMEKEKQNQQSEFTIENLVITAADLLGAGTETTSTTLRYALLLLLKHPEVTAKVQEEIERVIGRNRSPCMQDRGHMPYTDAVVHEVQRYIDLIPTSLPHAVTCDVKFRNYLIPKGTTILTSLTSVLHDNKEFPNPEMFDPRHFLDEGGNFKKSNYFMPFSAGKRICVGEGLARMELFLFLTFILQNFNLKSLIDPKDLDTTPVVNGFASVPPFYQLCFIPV
# In short: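 Light output is proportional to CYP2C19 activity: proluciferin substrate is converted to luciferin, then detected by a luciferin detection reagent that also stops the 1 h, 37C NADPH-driven reaction. Ketoconazole serves as positive control.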
# [11] = molecular target: Cytochrome P450 2C9 (Homo sapiens) (UniProt P11712); test: Cytochrome P450 Family 2 Subfamily C Member 9 (CYP2C9) small molecule antagonists: luciferase reporter qHTS assay (AID 1671198); also: nearly all actives have a fitted effect of over 50% in size; also: potency is read from the fitted curve at half-maximal effect
# Cytochrome P450 2C9 (Homo sapiens), sequence (P11712 whole entry, looked up): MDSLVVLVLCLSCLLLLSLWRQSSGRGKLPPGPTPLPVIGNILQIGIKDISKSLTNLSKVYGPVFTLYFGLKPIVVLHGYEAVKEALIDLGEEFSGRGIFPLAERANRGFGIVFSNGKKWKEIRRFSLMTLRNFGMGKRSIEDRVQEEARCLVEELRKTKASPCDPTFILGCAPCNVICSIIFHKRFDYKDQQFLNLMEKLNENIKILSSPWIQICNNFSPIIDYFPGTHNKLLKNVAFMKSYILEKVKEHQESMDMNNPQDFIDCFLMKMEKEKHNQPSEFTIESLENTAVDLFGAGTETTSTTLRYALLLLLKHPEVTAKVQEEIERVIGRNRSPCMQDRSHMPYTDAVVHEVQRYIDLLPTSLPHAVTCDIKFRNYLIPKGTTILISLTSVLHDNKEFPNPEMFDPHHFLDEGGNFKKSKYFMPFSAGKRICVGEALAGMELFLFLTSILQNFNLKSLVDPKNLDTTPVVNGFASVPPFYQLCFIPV
# In short: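 CYP2C9 activity was measured with a P450-Glo proluciferin substrate. Enzyme–substrate mix was held with compound for 10 min at room temperature, then NADPH regeneration solution was added for 1 h at 37C. Luciferin product was read as luminescence.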
# [12] = molecular target: Cytochrome P450 1A2 (Homo sapiens) (UniProt P05177); test: Cytochrome P450 Family 1 Subfamily A Member 2 (CYP1A2) small molecule antagonists: luciferase reporter qHTS assay (AID 1671199); also: nearly all actives have a fitted effect of over 50% in size; also: potency is read from the fitted curve at half-maximal effect
# Cytochrome P450 1A2 (Homo sapiens), sequence (P05177 whole entry, looked up): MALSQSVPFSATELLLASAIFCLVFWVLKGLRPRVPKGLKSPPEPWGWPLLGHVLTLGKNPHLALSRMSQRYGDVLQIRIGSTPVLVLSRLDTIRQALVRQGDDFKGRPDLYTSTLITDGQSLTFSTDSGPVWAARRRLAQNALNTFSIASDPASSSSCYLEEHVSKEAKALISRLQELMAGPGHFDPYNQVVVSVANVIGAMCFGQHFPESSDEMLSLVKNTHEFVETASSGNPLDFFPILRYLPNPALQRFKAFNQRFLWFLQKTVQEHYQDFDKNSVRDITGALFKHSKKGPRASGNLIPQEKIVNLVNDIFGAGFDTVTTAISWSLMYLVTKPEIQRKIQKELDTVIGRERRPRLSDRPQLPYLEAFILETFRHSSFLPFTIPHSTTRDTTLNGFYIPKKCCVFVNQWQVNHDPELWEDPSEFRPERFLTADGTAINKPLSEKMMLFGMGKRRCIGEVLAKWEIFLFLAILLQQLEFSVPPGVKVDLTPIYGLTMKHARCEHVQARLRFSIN
# In short: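 Signal from luciferin formed by CYP1A2 from a proluciferin substrate is read as luminescence, expressed in relative luminescence units. Compounds sit with enzyme 10 min, NADPH-driven reaction runs 1 h, all at room temperature.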
# [13] = molecular target: Voltage-gated inwardly rectifying potassium channel KCNH2 (Homo sapiens) (UniProt Q12809); test: Human Ether-a-go-go-Related Gene (hERG) channel small molecule antagonists: fluorescence cell-based qHTS assay (AID 1671200); also: nearly all actives have a fitted effect of over 50% in size; also: potency is read from the fitted curve at half-maximal effect
# Voltage-gated inwardly rectifying potassium channel KCNH2 (Homo sapiens), sequence (Q12809 whole entry, looked up): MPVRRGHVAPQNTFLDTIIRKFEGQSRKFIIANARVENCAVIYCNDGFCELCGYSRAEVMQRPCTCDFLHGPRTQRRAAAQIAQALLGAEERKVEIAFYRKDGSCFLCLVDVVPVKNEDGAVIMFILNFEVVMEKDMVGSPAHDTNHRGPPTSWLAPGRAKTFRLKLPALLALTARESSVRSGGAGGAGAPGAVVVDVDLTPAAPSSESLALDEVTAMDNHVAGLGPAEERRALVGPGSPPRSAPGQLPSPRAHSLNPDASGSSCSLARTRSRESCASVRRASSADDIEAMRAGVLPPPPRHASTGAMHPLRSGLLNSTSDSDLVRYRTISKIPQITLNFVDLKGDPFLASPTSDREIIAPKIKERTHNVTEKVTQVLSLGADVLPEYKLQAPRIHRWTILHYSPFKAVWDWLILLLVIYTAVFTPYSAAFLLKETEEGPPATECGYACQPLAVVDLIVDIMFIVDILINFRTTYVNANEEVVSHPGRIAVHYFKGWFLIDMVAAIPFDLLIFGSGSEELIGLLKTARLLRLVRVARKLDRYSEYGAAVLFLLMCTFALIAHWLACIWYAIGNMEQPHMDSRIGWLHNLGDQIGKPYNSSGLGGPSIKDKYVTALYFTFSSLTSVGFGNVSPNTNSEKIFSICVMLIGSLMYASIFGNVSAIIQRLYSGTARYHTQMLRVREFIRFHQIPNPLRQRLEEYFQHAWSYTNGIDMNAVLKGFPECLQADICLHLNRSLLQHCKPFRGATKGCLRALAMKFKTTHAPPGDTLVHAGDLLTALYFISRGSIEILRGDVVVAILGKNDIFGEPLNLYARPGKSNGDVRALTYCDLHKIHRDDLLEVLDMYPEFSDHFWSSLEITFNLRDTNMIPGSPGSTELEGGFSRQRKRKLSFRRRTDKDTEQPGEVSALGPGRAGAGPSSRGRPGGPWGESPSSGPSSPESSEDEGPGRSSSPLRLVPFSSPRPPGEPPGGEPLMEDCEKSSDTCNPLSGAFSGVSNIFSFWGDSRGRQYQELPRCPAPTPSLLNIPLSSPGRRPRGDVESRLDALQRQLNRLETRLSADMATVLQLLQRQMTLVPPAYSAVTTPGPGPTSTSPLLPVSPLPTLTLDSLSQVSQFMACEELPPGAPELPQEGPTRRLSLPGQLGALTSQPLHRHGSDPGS
# In short: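 Channel function was assessed by thallium flux. Cells seeded the previous day and kept at 37 C took up FluxOR II dye over 1 h in the dark at room temperature, then sat another 10 min before stimulation.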
# [14] = molecular target: Cytochrome P450 3A4 (Homo sapiens) (UniProt P08684); test: Cytochrome P450 Family 3 Subfamily A Member 4 (CYP3A4) small molecule antagonists: luciferase reporter qHTS assay (AID 1671201); also: nearly all actives have a fitted effect of over 50% in size; also: potency is read from the fitted curve at half-maximal effect
# Cytochrome P450 3A4 (Homo sapiens), sequence (P08684 whole entry, looked up): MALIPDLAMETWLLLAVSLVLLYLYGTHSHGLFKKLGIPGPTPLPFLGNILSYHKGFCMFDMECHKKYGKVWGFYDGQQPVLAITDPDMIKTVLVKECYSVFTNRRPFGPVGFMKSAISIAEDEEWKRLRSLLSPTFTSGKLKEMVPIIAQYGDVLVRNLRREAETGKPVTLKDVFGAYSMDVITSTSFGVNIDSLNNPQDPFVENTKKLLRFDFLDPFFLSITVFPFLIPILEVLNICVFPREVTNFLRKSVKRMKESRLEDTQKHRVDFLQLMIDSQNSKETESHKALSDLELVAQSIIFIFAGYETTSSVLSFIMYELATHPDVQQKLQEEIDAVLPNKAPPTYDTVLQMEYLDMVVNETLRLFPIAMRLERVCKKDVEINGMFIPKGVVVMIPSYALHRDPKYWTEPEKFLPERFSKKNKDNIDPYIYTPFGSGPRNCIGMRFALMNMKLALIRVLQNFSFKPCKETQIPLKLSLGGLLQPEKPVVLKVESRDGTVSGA
# In short: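 Compounds in DMSO were pin-transferred onto CYP3A4 enzyme-substrate mix and held 10 min at room temperature. NADPH regenerating solution started the reaction for 1 h; luciferin detection reagent stopped it, and luminescence was read after 20 min.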
Compound,Potency [1],Potency [2],Potency [3],Potency [4],Potency [5],max activation [6],Potency [7],outcome [8],Potency [9],Potency [10],Potency [11],Potency [12],Potency [13],Potency [14]
CCCCCCCC(=O)OCC(COC(=O)CCCCCCC)OC(=O)CCCCCCC,inactive,inactive,inactive,inactive,inactive,-1.45% (inactive),inactive,inactive,inactive,inactive,inactive,inactive,inactive,inactive
NC(=O)c1cccnc1,inactive,inactive,inactive,inactive,inactive,-0.433% (inactive),inactive,inactive,inactive,49.3 µM (active) and inactive,inactive,inactive,inactive,inactive
CCCCCCCCCCCCCCCC[N+](C)(C)Cc1ccccc1,70.8 µM (active) and inactive,50.1 µM (active) and 39.3 µM (active) and 29.8 µM (active),inactive,62.2 µM (active),inactive,-17.4% (inactive),inactive,inactive,923 nM (active) and 406 nM (active) and 389 nM (active),32.7 µM (active) and 51.2 µM (active) and 27.5 µM (active),82.2 µM (active) and 36.2 µM (active) and 30.9 µM (active),36.7 µM (active) and 72.3 µM (active) and inactive,1.79 µM (active) and 4.98 µM (active) and 6.74 µM (active),inactive
CCN(CC)C(=O)c1cccc(C)c1,inactive,inactive,inactive,inactive,inactive,-4.83% (inactive),,inactive,inactive,inactive and 71 µM (active),inactive,,inactive,
CCCCC(CC)C(=O)O (centres undefined),inactive,inactive,inactive,inactive,inactive,,,,inactive,inactive,inactive and 71 µM (active),inactive,inactive,inactive
Nc1ccc([N+](=O)[O-])cc1O,inactive,40.9 µM (active),inactive,48.6 µM (active),61.1 µM (active),,,,,6.33 µM (active),43.5 µM (active),42.3 µM (active),inactive,
COc1ccc(CN(CCN(C)C)c2ccccn2)cc1,inactive,inactive,inactive,inactive,inactive,,,,,9.94 µM (active) and 32.8 µM (active) and 21.9 µM (active),inactive,inactive,21.7 µM (active) and 20.1 µM (active),inactive
CCCCCCCCCCCC[N+](C)(C)Cc1ccccc1,67.3 µM (active) and 66.4 µM (active),42.4 µM (active) and 33.3 µM (active) and 26.6 µM (active),inactive,67.3 µM (active) and 74.5 µM (active) and inactive,inactive,,,,984 nM (active) and 866 nM (active) and 219 nM (active),78.1 µM (active) and 34.5 µM (active) and 17.4 µM (active),77.2 µM (active),34.9 µM (active) and 38.7 µM (active) and 36.3 µM (active),1.08 µM (active) and 1.5 µM (active) and 1.07 µM (active),inactive
CC(C)C(=O)Nc1ccc([N+](=O)[O-])c(C(F)(F)F)c1,inactive,44.5 µM (active) and 54.5 µM (active) and 26.6 µM (active),inactive,inactive,35.4 µM (active) and 34.4 µM (active) and 29.8 µM (active),,,,36.6 µM (active) and 63.3 µM (active),18.3 µM (active) and 22.4 µM (active) and 7.76 µM (active),32.6 µM (active) and 31.7 µM (active) and 15.5 µM (active),1.63 µM (active) and 5.03 µM (active) and 2.57 µM (active),inactive,
COc1ccc2cc(S(=O)(=O)N[C@H](CC(=O)N[C@H](Cc3ccc(CN4[C@H](C)CCC[C@@H]4C)cc3)C(=O)N(C)C(C)C)c3ccc4c(c3)OCO4)ccc2c1,57.9 µM (active),51.6 µM (active),inactive,29 µM (active),inactive,,,,169 nM (active),,59.9 µM (active),inactive,7.34 µM (active),0.0949 µM (active)
Nc1ccc(O)c([N+](=O)[O-])c1,inactive,47.1 µM (active),inactive,61.1 µM (active),19.3 µM (active),,,,,22.2 µM (active),25 µM (active),48.5 µM (active),inactive,
O=C(O)c1ccccc1,inactive,inactive,inactive,inactive,inactive,,,,37.4 µM (active) and inactive,33.3 µM (active) and 3.47 µM (active) and inactive,inactive,37.4 µM (active) and inactive,inactive,inactive
CC(=O)Nc1c(I)c(NC(C)=O)c(I)c(C(=O)O)c1I,inactive,inactive,inactive,inactive,24.3 µM (active) and inactive,,,,inactive,inactive and 79.6 µM (active),inactive,inactive,inactive,inactive
CC1(C)S[C@@H]2[C@H](NC(=O)[C@H](N)c3ccccc3)C(=O)N2[C@H]1C(=O)O,inactive,inactive,inactive,inactive,inactive,,,,44.5 µM (active) and inactive,inactive,,inactive,,inactive
